Activity calls are given as the source filed them.
How the values were obtained:
[1] = system: PRMT1 (protein arginine N-methyltransferase 1); assay: PRMT1 binders on small-molecule microarrays, primary screen, biochemical, small-molecule microarray, 635 nm fluorescence (AID 1088); settings: small-molecule microarray binding, higher = more signal;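 further: binding of Prmt1 protein to compounds spotted on small-molecule microarray slides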
[2] = yeast growth modulation, basal conditions, primary screen, YJM789 clinical isolate, OD600, 24 h (AID 1089);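 further: growth of clinical yeast isolate S. cerevisiae YJM 789 seeded 1000 cells per well; test concentration not given here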; settings: S. cerevisiae YJM789 growth, higher = more signal, called active from +8 up or from −8 down
[3] = fission yeast growth modulation, primary screen, strain 972, OD600, 24 h, no modulator (AID 1090);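 further: basal condition with compound alone and no growth modifier present; test concentration not given here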; settings: S. pombe 972 growth, higher = more signal, called active from +8 up or from −8 down
[4] = S. cerevisiae growth modulation with rapamycin, primary screen, strain BY4716, OD600, 96 h (AID 1091); settings: higher = more signal, called active from +8 up or from −8 down; further: test concentration not given here
[5] = target: Torsin-1A-interacting protein 2 (Homo sapiens) (UniProt Q8NFQ8); assay: LULL1 binders on small-molecule microarray, primary screen, cell lysate, human LULL1 lysate, 635/667 nm fluorescence (AID 1092); settings: hLULL1 lysate binding, 635 nm fluorescence, higher = more signal;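 further: probe is lysate of COS7 cells overexpressing human LULL1; score merges per-feature 667 nm fluorescence with signal-to-noise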
[6] = E. coli growth modulation, two-sided OD650, primary screen, E. coli filamentation project, strain DRC41, 24 h (AID 1093); settings: OD650, 24 h, higher = more signal, called active from +8 up or from −8 down;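 further: MC1000 strain lacking acrAB efflux and sulA so SOS filamentation is blocked; test concentration not given here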
[7] = small-molecule microarray binders of probe aLefty2, primary screen, biochemical, biotinylated probe, 635/667 nm fluorescence (AID 1094); settings: higher = more signal;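 further: score merges spot fluorescence near 667 nm with spot signal-to-noise ratio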
[8] = system: Noggin (protein binding on small-molecule microarray); assay: Noggin binders on small-molecule microarray, primary screen, biochemical, 635/667 nm fluorescence (AID 1095); settings: 635 nm fluorescence, higher = more signal;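 further: score merges 667 nm feature fluorescence with signal to noise over triplicate slides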
[9] = target: Neurogenic locus notch homolog protein 3 (Homo sapiens) (UniProt Q9UM47); assay: NOTCH3 binders on small-molecule microarray, primary screen, biochemical, 635/667 nm fluorescence (AID 1096); settings: NOTCH3 binding, 635 nm fluorescence, higher = more signal
[10] = small-molecule microarray binders of probe aEGFR, primary screen, biochemical, biotinylated probe, 635/667 nm fluorescence (AID 1097); settings: higher = more signal;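 further: probe is a biotinylated anti-EGFR antibody binding compounds printed on slides; score combines fluorescence near 667 nm and signal to noise of each spot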
[11] = system: Plasmodium falciparum Sir2 (PF13_0152, Sir2A); assay: pfSir2 binders on small-molecule microarrays, primary screen, biochemical, small-molecule microarray, 635 nm fluorescence (AID 1098); settings: small-molecule microarray binding, fluorescence 635 nm; higher = more signal;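 further: score merges spot fluorescence intensity with its signal-to-noise ratio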
[12] = small-molecule microarray binders of probe aDKK1, primary screen, biochemical, biotinylated probe, 635/667 nm fluorescence (AID 1099); settings: higher = more signal;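 further: score merges 667nm spot fluorescence with signal to noise across triplicate slides; reference of the scale not given here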
[13] = small-molecule microarray binders of probe aCHRDL2, primary screen, biochemical, biotinylated probe, 635/667 nm fluorescence (AID 1100); settings: higher = more signal
[14] = splicing luciferase reporter signal modulators, primary screen, spliceosome inhibition project, cell-based, HEK293, splice +/- reporter (AID 1101); settings: luminescence, 24 h, higher = more signal, called active from +8 up or from −8 down;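 further: HEK293 cells carrying a splicing-competent luciferase reporter gene; test concentration not given here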
[15] = target: Fibroblast growth factor 10 (Homo sapiens) (UniProt O15520); assay: FGF10 binders on small-molecule microarrays, primary screen, biochemical, small-molecule microarray, 635 nm fluorescence (AID 1102); settings: FGF10 binding, fluorescence 635 nm, higher = more signal
[16] = system: glycogen synthase kinase-3 (GSK3A per assay name; protocol says GSK3B); assay: GSK3 binders on small-molecule microarrays, primary screen, biochemical, small-molecule microarray, 635 nm fluorescence, GSK3A (AID 1103); settings: small-molecule microarray binding, fluorescence 635 nm; higher = more signal; further: the record names both GSK3A and GSK3B
[17] = target: Epidermal growth factor receptor (Homo sapiens) (UniProt P00533); assay: EGFR binders on small-molecule microarrays, primary screen, biochemical, small-molecule microarray, 635 nm fluorescence (AID 1104); settings: EGFR binding, higher = more signal;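 further: score merges 667 nm emission intensity with spot signal to noise over triplicate slides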
[18] = target: Follistatin-related protein 3 (Homo sapiens) (UniProt O95633); assay: FSTL3 binders on small-molecule microarrays, primary screen, biochemical, small-molecule microarray, 635 nm fluorescence (AID 1105); settings: FSTL3 binding, higher = more signal;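 further: score merges emission near 667 nm and signal to noise per printed spot across three slides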
[19] = target: Dickkopf-related protein 1 (Homo sapiens) (UniProt O94907); assay: DKK1 binders on small-molecule microarrays, primary screen, biochemical, small-molecule microarray, 635 nm fluorescence scan (AID 1106); settings: DKK1 binding, higher = more signal;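 further: score merges emission near 667 nm with signal to noise over three replicate slides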
[20] = system: Inhibin beta A chain (activin A); assay: INHBA (activin A) binders on microarrays, primary screen, biochemical, small-molecule microarray, 635 nm fluorescence scan (AID 1107); settings: small-molecule microarray binding, higher = more signal;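 further: mouse activin A protein probed at 4.33 µg/mL on printed slides; score merges bound-protein fluorescence near 667 nm with spot signal-to-noise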

Follistatin-related protein 3 (Homo sapiens), sequence (O95633 whole entry, looked up): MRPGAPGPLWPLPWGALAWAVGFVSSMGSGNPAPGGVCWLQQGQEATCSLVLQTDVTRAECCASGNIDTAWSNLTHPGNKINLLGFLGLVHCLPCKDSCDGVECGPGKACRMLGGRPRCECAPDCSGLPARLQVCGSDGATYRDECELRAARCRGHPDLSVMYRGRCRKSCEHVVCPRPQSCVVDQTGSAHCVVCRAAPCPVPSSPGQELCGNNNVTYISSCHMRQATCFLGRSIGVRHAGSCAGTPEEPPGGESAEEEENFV
Fibroblast growth factor 10 (Homo sapiens), sequence (O15520 whole entry, looked up): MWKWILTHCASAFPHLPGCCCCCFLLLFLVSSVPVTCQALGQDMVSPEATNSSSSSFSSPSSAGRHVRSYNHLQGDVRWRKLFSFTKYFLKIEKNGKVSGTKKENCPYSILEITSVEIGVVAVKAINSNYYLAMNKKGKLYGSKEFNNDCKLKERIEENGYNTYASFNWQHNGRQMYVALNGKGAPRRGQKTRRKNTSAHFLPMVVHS
Neurogenic locus notch homolog protein 3 (Homo sapiens), sequence (Q9UM47 whole entry, looked up): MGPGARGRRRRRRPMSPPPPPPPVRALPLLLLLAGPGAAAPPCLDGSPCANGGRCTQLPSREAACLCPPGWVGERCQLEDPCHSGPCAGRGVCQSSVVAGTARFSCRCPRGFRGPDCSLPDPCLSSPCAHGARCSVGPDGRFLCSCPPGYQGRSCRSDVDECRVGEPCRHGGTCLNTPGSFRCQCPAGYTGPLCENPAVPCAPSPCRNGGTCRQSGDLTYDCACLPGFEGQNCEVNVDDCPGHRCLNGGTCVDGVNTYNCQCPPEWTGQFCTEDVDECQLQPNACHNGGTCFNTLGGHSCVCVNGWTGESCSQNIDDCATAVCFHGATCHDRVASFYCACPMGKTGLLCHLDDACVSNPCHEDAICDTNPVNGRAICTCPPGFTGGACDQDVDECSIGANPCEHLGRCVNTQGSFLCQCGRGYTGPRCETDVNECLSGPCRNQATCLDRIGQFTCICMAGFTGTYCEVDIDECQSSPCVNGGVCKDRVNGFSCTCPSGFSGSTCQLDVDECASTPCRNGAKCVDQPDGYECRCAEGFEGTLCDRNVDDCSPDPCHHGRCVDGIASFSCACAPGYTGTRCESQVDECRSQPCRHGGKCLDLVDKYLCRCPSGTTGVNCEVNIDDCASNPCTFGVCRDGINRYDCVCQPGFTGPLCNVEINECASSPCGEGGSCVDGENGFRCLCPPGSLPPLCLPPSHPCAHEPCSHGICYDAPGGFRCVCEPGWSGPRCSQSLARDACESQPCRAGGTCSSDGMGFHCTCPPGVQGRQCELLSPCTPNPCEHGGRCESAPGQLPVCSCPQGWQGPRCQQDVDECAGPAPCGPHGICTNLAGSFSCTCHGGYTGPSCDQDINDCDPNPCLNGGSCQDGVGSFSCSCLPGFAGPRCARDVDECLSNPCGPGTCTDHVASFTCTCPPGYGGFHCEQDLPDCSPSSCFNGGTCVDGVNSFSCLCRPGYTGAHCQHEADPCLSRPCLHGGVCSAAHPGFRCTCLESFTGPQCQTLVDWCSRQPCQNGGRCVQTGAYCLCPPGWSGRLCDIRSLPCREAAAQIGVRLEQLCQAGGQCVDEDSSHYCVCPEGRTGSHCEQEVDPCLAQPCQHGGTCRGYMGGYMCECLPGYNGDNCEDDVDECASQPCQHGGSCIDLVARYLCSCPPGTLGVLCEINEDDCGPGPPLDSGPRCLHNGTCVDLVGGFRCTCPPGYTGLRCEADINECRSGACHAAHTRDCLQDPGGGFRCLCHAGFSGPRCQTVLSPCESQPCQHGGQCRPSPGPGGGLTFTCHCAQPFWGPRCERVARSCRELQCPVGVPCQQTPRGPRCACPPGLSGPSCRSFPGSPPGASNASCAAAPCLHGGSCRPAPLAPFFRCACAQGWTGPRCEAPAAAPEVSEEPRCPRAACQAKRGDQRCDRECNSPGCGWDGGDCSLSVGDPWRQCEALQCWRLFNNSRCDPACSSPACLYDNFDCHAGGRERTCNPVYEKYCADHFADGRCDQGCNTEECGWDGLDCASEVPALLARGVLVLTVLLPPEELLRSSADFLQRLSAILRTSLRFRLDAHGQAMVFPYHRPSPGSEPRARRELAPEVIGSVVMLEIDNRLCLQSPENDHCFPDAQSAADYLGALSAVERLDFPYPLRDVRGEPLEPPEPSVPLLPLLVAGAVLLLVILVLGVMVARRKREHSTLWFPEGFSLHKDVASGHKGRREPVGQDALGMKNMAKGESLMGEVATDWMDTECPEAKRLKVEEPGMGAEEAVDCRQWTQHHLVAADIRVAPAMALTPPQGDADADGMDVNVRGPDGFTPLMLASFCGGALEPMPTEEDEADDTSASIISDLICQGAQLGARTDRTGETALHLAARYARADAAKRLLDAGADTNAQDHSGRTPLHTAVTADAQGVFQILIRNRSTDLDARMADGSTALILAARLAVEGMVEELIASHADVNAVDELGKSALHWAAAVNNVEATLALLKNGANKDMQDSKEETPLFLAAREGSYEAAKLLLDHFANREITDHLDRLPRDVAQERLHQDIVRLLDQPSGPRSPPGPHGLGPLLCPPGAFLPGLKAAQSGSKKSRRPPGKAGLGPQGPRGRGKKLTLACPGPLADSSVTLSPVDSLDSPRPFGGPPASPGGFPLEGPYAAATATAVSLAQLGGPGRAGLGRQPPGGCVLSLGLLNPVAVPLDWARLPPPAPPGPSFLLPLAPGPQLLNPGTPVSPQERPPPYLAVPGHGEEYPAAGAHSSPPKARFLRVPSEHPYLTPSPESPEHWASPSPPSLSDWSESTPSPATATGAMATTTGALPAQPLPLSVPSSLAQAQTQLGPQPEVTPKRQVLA
Torsin-1A-interacting protein 2 (Homo sapiens), sequence (Q8NFQ8 whole entry, looked up): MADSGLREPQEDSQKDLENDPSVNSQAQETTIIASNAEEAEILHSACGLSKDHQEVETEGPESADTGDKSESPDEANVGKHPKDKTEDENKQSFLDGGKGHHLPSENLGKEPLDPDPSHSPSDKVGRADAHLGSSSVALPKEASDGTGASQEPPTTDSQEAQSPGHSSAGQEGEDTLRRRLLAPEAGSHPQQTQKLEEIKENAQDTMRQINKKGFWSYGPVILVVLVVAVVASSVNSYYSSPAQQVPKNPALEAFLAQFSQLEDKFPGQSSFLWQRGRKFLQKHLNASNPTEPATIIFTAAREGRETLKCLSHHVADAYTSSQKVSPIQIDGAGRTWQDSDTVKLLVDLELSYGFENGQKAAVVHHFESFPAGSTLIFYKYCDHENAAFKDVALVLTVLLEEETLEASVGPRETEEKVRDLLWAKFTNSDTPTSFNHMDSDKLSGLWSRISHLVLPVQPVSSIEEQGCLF
Dickkopf-related protein 1 (Homo sapiens), sequence (O94907 whole entry, looked up): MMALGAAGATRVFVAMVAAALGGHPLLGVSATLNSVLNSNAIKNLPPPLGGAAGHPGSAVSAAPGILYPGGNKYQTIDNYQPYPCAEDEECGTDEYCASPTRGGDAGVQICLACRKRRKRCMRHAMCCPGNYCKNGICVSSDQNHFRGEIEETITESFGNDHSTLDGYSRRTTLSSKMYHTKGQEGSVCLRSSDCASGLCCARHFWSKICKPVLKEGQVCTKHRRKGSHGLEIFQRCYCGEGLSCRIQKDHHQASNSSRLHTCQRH
Epidermal growth factor receptor (Homo sapiens), sequence (P00533 whole entry, looked up): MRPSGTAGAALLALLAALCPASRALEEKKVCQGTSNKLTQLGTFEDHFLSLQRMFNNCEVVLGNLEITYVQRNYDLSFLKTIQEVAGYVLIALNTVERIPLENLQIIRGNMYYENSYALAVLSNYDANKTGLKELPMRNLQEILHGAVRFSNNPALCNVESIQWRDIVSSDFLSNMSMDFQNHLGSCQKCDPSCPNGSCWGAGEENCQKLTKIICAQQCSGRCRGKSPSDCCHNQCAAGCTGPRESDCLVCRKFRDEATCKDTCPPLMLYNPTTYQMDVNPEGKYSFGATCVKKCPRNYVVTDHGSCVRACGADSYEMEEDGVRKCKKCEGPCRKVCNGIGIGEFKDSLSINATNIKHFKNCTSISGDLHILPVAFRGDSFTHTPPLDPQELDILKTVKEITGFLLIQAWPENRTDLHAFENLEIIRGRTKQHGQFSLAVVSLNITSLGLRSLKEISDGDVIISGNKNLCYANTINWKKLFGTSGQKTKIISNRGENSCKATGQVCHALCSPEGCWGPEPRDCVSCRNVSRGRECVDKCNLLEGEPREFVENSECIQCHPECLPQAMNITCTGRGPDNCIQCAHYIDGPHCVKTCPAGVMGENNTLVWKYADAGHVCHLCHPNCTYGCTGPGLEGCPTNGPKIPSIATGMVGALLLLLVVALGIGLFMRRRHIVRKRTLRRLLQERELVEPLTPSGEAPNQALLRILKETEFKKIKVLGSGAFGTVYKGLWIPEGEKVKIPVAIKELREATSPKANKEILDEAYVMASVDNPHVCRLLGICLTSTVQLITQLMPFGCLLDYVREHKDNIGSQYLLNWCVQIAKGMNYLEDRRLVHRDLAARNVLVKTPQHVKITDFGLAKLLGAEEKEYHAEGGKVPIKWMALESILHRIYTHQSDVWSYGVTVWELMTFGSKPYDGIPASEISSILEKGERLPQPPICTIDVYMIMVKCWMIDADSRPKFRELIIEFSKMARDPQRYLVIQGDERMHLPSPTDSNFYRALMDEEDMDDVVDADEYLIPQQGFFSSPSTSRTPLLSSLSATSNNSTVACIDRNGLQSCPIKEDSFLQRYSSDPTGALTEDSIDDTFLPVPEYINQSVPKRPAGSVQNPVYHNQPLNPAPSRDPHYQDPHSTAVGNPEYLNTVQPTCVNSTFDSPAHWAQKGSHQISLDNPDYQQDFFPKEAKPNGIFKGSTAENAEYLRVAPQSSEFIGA

| SMILES | composite z-score [1] | z-score [2] | z-score [3] | z-score [4] | composite z-score [5] | z-score [6] | composite z-score [7] | composite z-score [8] | composite z-score [9] | composite z-score [10] | composite z-score [11] | composite z-score [12] | composite z-score [13] | z-score [14] | composite z-score [15] | composite z-score [16] | composite z-score [17] | composite z-score [18] | composite z-score [19] | composite z-score [20] |
| --- | --- | --- | --- | --- | --- | --- | --- | --- | --- | --- | --- | --- | --- | --- | --- | --- | --- | --- | --- | --- |
| CC(C)[C@@H](C(=O)O)n1cc(-c2ccccc2)nn1 | 0.0283 | -0.0149 (inactive) | -0.0883 (inactive) | -0.244 (inactive) | 1.19 | -1.44 (inactive) | -0.0623 | 0.192 | 0.938 | 0.125 | 0.377 | 0.824 | 0.69 | 0.317 (inactive) | 0.737 | 1.27 | 0.262 | 0.256 | 0.0435 | 0.48 |
| CCCCC(O)C1C=CC2C(=O)NC(=O)C2N1Nc1ccccn1 (stereo not given) | -0.357 | 0.374 (inactive) | 0.667 (inactive) | 0.0569 (inactive) | 0.0273 | -1.73 (inactive) | -0.0825 | -0.0426 | -0.421 | -0.067 | 1.1 | 0.0006 | -0.0537 | 2.17 (inactive) | -0.0249 | 0.0652 | 0.207 | -0.404 | 0.0816 | 0.555 |
| CCOC(=O)C1=CC[C@@H](c2ccc(F)cc2)N(S(=O)(=O)c2ccc(C)cc2)[C@H]1c1ccc([N+](=O)[O-])cc1 | 0.518 | 0.342 (inactive) | 1.32 (inactive) | 6.03 (inactive) | 2.5 | 0.543 (inactive) | 0.0322 | -0.234 | 0.73 | -0.0409 | 0.681 | 0.0684 | 0.373 | -0.689 (inactive) | 0.914 | 0.988 | -0.24 | 0.485 | -0.453 | 0.537 |
| C=CCOC(=O)[C@H]1[C@@H]2C(=O)O[C@@H](c3ccccc3)[C@@H](c3ccccc3)N2[C@@H](c2ccc(OCCOC(=O)[C@@H]3C[C@@H]4C(=O)N[C@@H](CC(C)C)C(=O)N4[C@@H]3c3ccc(O)cc3)cc2)[C@]12C(=O)Nc1ccc(I)cc12 | 1.58 | -3.69 (inactive) | 0.698 (inactive) | 3.36 (inactive) | 2.44 | 0.452 (inactive) | -0.103 | 1.23 | 0.752 | 0.006 | 1.09 | 0.0615 | -0.0756 | -1.41 (inactive) | 0.649 | 1.13 | 0.993 | 0.644 | 0.928 | -0.0053 |
| Cc1ccc(S[C@]2(C(=O)NCC(F)(F)F)CC(=O)N(C3CCCCC3)[C@@H]2c2ccc(CO)cc2)cc1 | 1.28 | 0.565 (inactive) | -0.211 (inactive) | -0.0121 (inactive) | 2.9 | 0.471 (inactive) | 0.0078 | -0.461 | -0.107 | -0.194 | 1.58 | 0.433 | 0.83 | 0.113 (inactive) | 0.162 | -0.374 | -0.235 | -0.517 | -1.09 | -0.0076 |
| CC(C)CNC(=O)[C@@H]1c2ccccc2C(=O)N(C(C)C)[C@H]1c1ccc(CO)cc1 | 0.12 | -1.37 (inactive) | 0.0396 (inactive) | -0.421 (inactive) | 2.33 | 0.794 (inactive) | -0.166 | 0.126 | 0.0151 | -0.246 | 1.36 | 0.0026 | 0.763 | -1.26 (inactive) | -0.787 | -0.221 | -0.5 | -0.573 | -0.382 | 0.849 |
| O=C1NC(=O)C2C1C=CC(C(O)c1cccc(O)c1)N2Nc1ccc(Cl)cc1Cl (stereo not given) | -1.24 | -0.927 (inactive) | 0.765 (inactive) | 0.668 (inactive) | 0.991 | -2.08 (inactive) | 0.0893 | 0.115 | -0.207 | 0.012 | -0.195 | 0.454 | 0.815 | 1.16 (inactive) | 0.0046 | -0.607 | -0.531 | -0.358 | -0.555 | 0.519 |
| O=C1O[C@@H](c2ccccc2)[C@@H](c2ccccc2)N2[C@@H](c3ccc(O)cc3)[C@]3(C(=O)Nc4ccc(C#CC5=CCCCC5)cc43)[C@@H](C(=O)N3CCCCCCC3)[C@H]12 | 1.54 | -1.67 (inactive) | -0.604 (inactive) | 0.694 (inactive) | 3.44 | 1.09 (inactive) | 1.22 | 1.16 | 1.02 | 0.465 | 1.6 | 1.53 | 1.25 | -1.28 (inactive) | 0.66 | 1.29 | 0.623 | 1.35 | 0.485 | 1.79 |
| CCCCC(O)C1C=CC2C(=O)N(C)C(=O)C2N1Nc1ccccc1 (stereo not given) | 0.24 | 0.763 (inactive) | 0.555 (inactive) | 1.99 (inactive) | 3.13 | -1.26 (inactive) | -0.013 | -0.649 | 0.51 | -0.143 | 0.236 | 0.304 | 0.411 | 0.94 (inactive) | 0.191 | -0.0703 | -0.319 | 0.0934 | -0.8 | 1.24 |
| COC(=O)[C@@]1(CCS(=O)(=O)c2ccccc2)N=C(c2ccc(OCCCO)cc2)O[C@H]1c1ccccc1N=[N+]=[N-] | 1.56 | 0.349 (inactive) | -0.238 (inactive) | 34.6 (active) | 3.29 | 0.96 (inactive) | -0.0341 | 0.492 | 1.09 | -0.0968 | 1.52 | 0.336 | 0.475 | 0.177 (inactive) | 0.419 | 1.29 | 0.491 | 0.969 | 0.425 | 0.865 |

— PubChem BioAssay
